# Data published in PubChem BioAssay AID2284186 (EPA ToxCast).
# The source made the active and inactive calls. Rule for the calls: active = hit-call score of the fitted dose curve at least 0.9, where 1 is the maximum; inactive = score below 0.9.
# Molecular target: Glucocorticoid receptor (Homo sapiens) (UniProt P04150)
# Assay: ERF_FR_NR_hGR: Eurofins (ERF) Nuclear Receptor (NR) Radioligand Binding LeadHunter Assay for human Glucocorticoid Receptor (GR) Agonism, conducted at France lab site
# Description: ERF_FR_NR_hGR is a biochemical, single-readout assay that uses extracted gene-proteins in a cell-free assay. Measurements were taken 6 hour after chemical dosing in a 96-well plate. See GR Human Glucocorticoid NHR Binding (Agonist Radioligand) Assay, Cerep.ERF_FR_NR_hGR is an assay component calculated from the ERF_FR_NR_hGR assay. It is designed to measure radioligand binding using a type of binding reporter as detected by scintillation counting with radiometry technology.Data from the assay component ERF_FR_NR_hGR was analyzed at the assay endpoint, ERF_FR_NR_hGR, in the positive analysis fitting direction relative to DMSO as the negative control and baseline of activity. Using a type of binding reporter, gain-of-signal activity can be used to understand changes in binding as they relate to gene NR3C1. To generalize the intended target to other relatable targets, this assay endpoint is annotated to the nuclear receptor intended target family, where the subfamily is steroidal.
# Human cells are incubated for 24 hours at 4C with [3H]dexamethasone ([…]) ligand and Dexamethazone as control inhibitor. Test Sample Requirements: Minimum for 1) Screen: 60 ul of 10 mM stock -OR- 1 mg (pre-weighed) for 10 uM final testing. 2) Dose Response: 90 ul of 10 mM stock -OR- 1 mg (pre-weighed) for a top concentration at 10 uM.
# Glucocorticoid receptor (Homo sapiens), sequence (P04150 whole entry, looked up): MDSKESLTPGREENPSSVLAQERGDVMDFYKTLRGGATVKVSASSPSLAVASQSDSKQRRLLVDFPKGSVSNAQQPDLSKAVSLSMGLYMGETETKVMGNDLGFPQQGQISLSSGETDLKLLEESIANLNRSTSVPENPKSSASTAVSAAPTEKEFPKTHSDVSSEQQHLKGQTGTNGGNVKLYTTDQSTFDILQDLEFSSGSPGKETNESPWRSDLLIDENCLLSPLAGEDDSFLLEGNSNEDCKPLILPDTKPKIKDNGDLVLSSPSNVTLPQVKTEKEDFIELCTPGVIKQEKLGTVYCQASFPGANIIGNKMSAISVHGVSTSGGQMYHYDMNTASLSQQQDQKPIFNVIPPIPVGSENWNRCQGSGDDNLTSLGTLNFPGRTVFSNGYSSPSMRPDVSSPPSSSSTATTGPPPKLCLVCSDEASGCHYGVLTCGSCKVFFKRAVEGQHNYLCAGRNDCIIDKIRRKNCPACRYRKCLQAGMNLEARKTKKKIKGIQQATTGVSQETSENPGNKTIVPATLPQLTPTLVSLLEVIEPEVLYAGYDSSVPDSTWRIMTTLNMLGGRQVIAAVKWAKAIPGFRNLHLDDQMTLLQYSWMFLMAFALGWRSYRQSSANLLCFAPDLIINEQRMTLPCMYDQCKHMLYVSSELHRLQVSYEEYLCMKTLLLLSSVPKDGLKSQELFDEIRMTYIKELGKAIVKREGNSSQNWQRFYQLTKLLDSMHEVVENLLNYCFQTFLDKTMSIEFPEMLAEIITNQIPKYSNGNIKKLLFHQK
row,SMILES,AC50
1,O=C(/C=C/c1ccc(O)cc1)CC(=O)/C=C/c1ccc(O)cc1,0.969 µM (active)
